Bioassay records deposited in PubChem BioAssay by National Center for Advancing Translational Sciences (NCATS).
VACV mCherry inh: vaccinia inhibition (mCherry reporter); Vaccinia virus mCherry reporter infection, fluorescence; Potency, µM (titrated, usually from 36.5 µM), most hits filed as inhibitors; actives 0.63% (n = 310,000); AID 720579; calls by dose curve; tested in A549 cells; also: nearly all actives have a fitted effect of over 35% in size
HCMV antiviral: blocks human cytomegalovirus replication. HFF cells, HCMV-luciferase reporter, 72 h; stronger effect = lower value. activity change, negative = inhibition, % at 57.5 µM. actives 4.5% (n = 410,000). AID 1259415; in the data active = activity change below about -60%; inconclusive = no clear call, values can overlap the other calls; inactive = above about -39%
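After 16 h attachment at 37C, HFF cells received test compound and HCMV-luciferase (1 PFU/cell); reporter luminescence read 72 h later, data normalized against buffer-only and known inhibitor Salinomycin.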
LmPK inh: inhibitors of Leishmania mexicana pyruvate kinase; Q27686; purified LmPK, Kinase-Glo ATP luminescence, 1 h; Potency, µM (top dose mostly 57.5 µM), actives largely listed as inhibitors; actives 0.37% (n = 290,000)
Target sequence (Q27686 whole entry, looked up): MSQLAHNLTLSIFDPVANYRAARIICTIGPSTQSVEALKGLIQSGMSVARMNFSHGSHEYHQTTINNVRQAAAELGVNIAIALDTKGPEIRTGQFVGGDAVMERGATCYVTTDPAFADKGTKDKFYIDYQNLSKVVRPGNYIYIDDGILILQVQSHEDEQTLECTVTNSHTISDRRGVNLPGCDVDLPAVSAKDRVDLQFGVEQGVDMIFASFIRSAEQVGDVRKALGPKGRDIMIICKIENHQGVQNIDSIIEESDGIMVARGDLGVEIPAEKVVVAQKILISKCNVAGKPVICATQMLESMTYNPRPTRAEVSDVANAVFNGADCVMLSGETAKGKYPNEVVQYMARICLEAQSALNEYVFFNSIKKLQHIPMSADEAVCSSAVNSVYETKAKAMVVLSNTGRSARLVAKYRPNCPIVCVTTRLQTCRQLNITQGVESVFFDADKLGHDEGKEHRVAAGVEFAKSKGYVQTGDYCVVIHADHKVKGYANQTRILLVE
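qHTS format; LmPK 0.1 nM; substrates PEP 0.5 mM and ADP 0.1 mM. One-hour room-temperature incubation, then coupled luciferase luminescence; 0.5 nM enzyme wells mark activation.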
TbPYK inhibitor: inhibitors of Trypanosoma brucei pyruvate kinase; TbPYK enzyme, Kinase-Glo Plus ATP luminescence, 45 min; actives 0.12% (n = 410,000); Potency, µM (top dose mostly 76.8 µM), usual class: inhibitors; Q57TT1; AID 624173; also: nearly all actives have a fitted effect of over 50% in size
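Enzyme and substrate buffer are dispensed first and compound is pin-transferred. ADP at 130 uM final then starts the reaction, which runs 45 min at room temperature. Detection reagent is added for 10 min before luminescence is imaged.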
Vaccinia Venus: vaccinia inhibition (Venus reporter). Vaccinia virus Venus reporter expression, fluorescence. Potency, µM (top dose mostly 36.5 µM), most hits filed as inhibitors. actives 0.46% (n = 330,000). AID 720580; calls by dose curve; tested in A549 cells; also: nearly all actives have a fitted effect of over 30% in size
Hits are given with their value; 0 = inactive; ? = inconclusive; - = no result shown; ! = repeats disagree; [ ] = another dose, or the depositor's remark. Rows were chosen to be rich in hits. Some 5% of all compounds tested hit in one or more screens of this group. Unless noted, calls follow the shape of the dose curve; as a rule, active = well fitted curve in the direction sought with a large enough effect; inconclusive = small, poorly fitted or top-dose-only effect, or another doubt; inactive = no such curve, though single readings can be large; an effect the other way counts as inactive or inconclusive.

SMILES	VACV mCherry inh	HCMV antiviral	LmPK inh	TbPYK inhibitor	Vaccinia Venus
CCOC(=O)c1cc(-c2ccccc2)sc1NC(=O)C(C)N1C(=O)NC(C)(c2ccc(Cl)cc2)C1=O (stereo unspecified)	0	0	0	0	?
CC(C)N=c1cc2n(-c3ccc(Cl)cc3)c3ccccc3nc-2cc1Nc1ccc(Cl)cc1	0	-63.6	-	0	?
O=C(NCCc1c[nH]c2ccccc12)C1CCC(Cn2c(=S)[nH]c3ccccc3c2=O)CC1 (stereo unspecified)	-	-68	0	0	-
COc1cc(CNCCO)ccc1OCC(=O)Nc1ccc(Br)cc1	-	0	0	0	-
CCSc1nnc(NC(=O)NC(CC)(C(F)(F)F)C(F)(F)F)s1	-	-79.0	0	0	28.2µM
CNc1ccccc1C(C)(C)c1cc(-c2cccc(OC)c2)no1	0	-83	0	0	0
CCOc1cc(C=O)ccc1O	0	0	-	0	0
N[C@@H](Cc1ccccc1)c1nnc(SCc2ccccc2Cl)o1	-	-69.9	0	0	-
COc1ccc(C2=Nn3c(nnc3-c3ccccc3C(F)(F)F)SC2)cc1OC1CCOC1 (stereo unspecified)	-	0	-	0	-
CN(C)c1ccc(CC2C(=O)Nc3ccccc32)cc1 (stereo unspecified)	0[7.34 µM]	-63	0	0	0[7.34 µM]
CCCN1CCN(CCCNC(=O)c2ccc3c(c2)sc2nc(-c4ccc(C)cc4)cn23)CC1	7.1µM	-	-	0	?
CCOC(=O)c1c(-c2ccccc2)csc1NC(=O)CSc1nc(N)cc(N)n1	0	-67	0	0	?
COc1ccc2c(c1)c(CC(=O)Nc1ccccc1OC)c(C)n2C(=O)c1ccc(Cl)cc1	0	0	0	0	0
CCc1ccc(S(=O)(=O)c2c(C(=O)c3ccccc3)cnc3ccc(CC)cc23)cc1	0	-77.2	-	0	0
CCOc1ccc(Br)cc1S(=O)(=O)N1CCC(C(N)=O)CC1	0	-64	0	0	0
CCc1c(C)c2ccc(O)c(CN3CCCC3)c2oc1=O	0	0	0	0	0
CCNC(=S)N/N=C1\CCCCc2ccccc21	0	0	0	0	0
O=C1C(CCS(=O)c2ccccc2)C(=O)N(c2ccccc2)N1c1ccccc1 (stereo unspecified)	0	0	0	0	0
COC(=O)[C@@H]1[C@@H](C#N)C2(c3ccccc3-c3ccccc32)N(c2ccc(Cl)cc2)N1C#N	?	0	0	0	?
N/C(=N\OC(=O)Cc1ccccc1[N+](=O)[O-])c1ccncc1	0	-61	0	0	0
CC(=O)Nc1c(Cl)c(Cl)c2c(c1Cl)Cc1cc(Cl)ccc1-2	0	0	-	0	0
C=CCNC(=O)c1ccc2c3n(nc2c1)-c1ccccc1CO3	0	0	14µM	?	0
CCOC(=O)/C(=C\c1cccc(O)c1)c1nc2sc(C)c(C)c2c(=O)[nH]1	?	-99	0	?	?
Cc1cc(C)cc(NC(=O)CCCn2c3ccccc3c(=O)c3ccccc32)c1	?	-77.4	-	0	?
COc1ccc(C(=O)Nc2ccc3c(c2)C(=O)c2ccccc2C3=O)cc1OC	0	0	0	0	0
SMILES	VACV mCherry inh	HCMV antiviral	LmPK inh	TbPYK inhibitor	Vaccinia Venus
O=C(c1cc(-c2ccccc2)nn1-c1ccccc1)N1CCN(S(=O)(=O)c2ccc(F)cc2)CC1	0	-77	-	0	0
COc1ccc(NC(=O)N2CCCC3(CCN(C(=O)c4ccco4)CC3)C2)cc1	-	-	-	0	-
Cc1ccccc1NC(=NCCCN1CC1)Nc1ccccc1C	0	-77	-	0	?
Cc1ccc(N/C(N)=N/c2nc(CSc3nnc(C)s3)cc(=O)[nH]2)c(C)c1	0	-88	0	0	?
COc1c(C=C2C(=O)NC(=O)NC2=O)c(CCN(C)C(=O)c2ccccc2)cc2c1OCO2	0	0	0	0	0
Cc1cc(C)c(S(=O)(=O)N2CCN(C(=O)c3cc4ccccc4oc3=O)CC2)c(C)c1	-	-102	-	0	-
CC(C)(C)n1nc2c(c1NC(=O)c1ccc(Br)o1)CS(=O)C2 (stereo unspecified)	0	0	0	0	0
Oc1c(C=C2N=c3ccccc3=N2)sc(=S)n1-c1ccc(F)cc1	?	0	0	0	0
Cc1cc(-n2c(C)cc(C(=O)CSc3nncn3C(C)C)c2C)no1	0	-97.5	-	0	0
OC(CNCCc1ccccc1)COc1ccc(OCC(O)CNCCc2ccccc2)cc1 (stereo unspecified)	0	-77	0	0	?
Nc1n[nH]c(-c2ccc(Br)cc2)c1Cl	?	-109	0	0	?
Cc1ccc(S(=O)(=O)c2c(C(=O)c3ccccc3)cnc3cc4c(cc23)OCCO4)cc1	0	-99.2	0	0	0
CC1(C(=O)NS(=O)(=O)Cc2ccccc2)CCN1C(=O)C1(c2ccc(Cl)cc2)CC1 (stereo unspecified)	0	?	-	0	0
Cc1ccc(Cn2c(SCC(=O)N3CC(=O)Nc4ccccc43)nc3ccccc3c2=O)cc1	?	-76	0	0	0
CCOc1cccc2c1OC1(C)CC2NC(=O)N1c1cccc(C(=O)NCc2ccccn2)c1 (stereo unspecified)	-	0	0	0	-
CC1(C(=O)Nc2ccc3c(c2)OCO3)CCN1C(=O)Cc1cccc2ccccc12 (stereo unspecified)	0	0	-	0	0
O=C(c1cc2cc(Cl)ccc2[nH]1)N1CCc2ccccc2C1	-	0	0	0	-
Cc1cccc(NC(=S)N(CCCN2CCCC2)Cc2cccn2Cc2ccc(Cl)cc2)c1	?	-60	0	0	0
CN(C)S(=O)(=O)c1ccc(C(=O)OCC(=O)c2ccc(OC(F)F)cc2OC(F)F)cc1	-	0	0	0	0
CSCCC(NC(=O)c1ccccc1Cl)C(=O)N1CCN(C(C)=O)CC1 (stereo unspecified)	0	0	-	0	0
CCC(SC1=NCCS1)C(=O)Nc1nnc(-c2ccccc2OC)s1 (stereo unspecified)	?	-97	0	0	?
CCCn1c(C)cc(/C=C(\C#N)C(=O)O)c1C	-	0	0	0	-
Cc1cc(NC(=O)c2cccc(Oc3ccccc3)c2)n[nH]1	-	-71	0	0	-
COc1ccc(CSc2nnc3[nH]c(=O)cc(N)n23)cc1	0	0	0	?	0
CCc1sc(C(=O)NCCc2ccc(S(N)(=O)=O)cc2)cc1Br	0	-67.6	0	0	0
SMILES	VACV mCherry inh	HCMV antiviral	LmPK inh	TbPYK inhibitor	Vaccinia Venus
O=c1c2ccccc2sc2c(CO)ccc(NCCN3CCCCC3)c12	?	-98	-	0	10µM
COCCn1c(C(=O)N(C)C)cc2c1C[C@H]1CN(C(=O)c3ccccc3)[C@@](Cc3ccc(F)cc3)(C(=O)OC)[C@@H]21	0	0	-	0	0
O=C(Nc1ccc2oc(-c3cccnc3)nc2c1)c1ccc(-c2cccc(OC(F)(F)F)c2)o1	0	-82.0	-	0	0
Cc1ccc(Cl)cc1NC(=O)Nc1cccc(OCc2cc(=O)n3ccccc3n2)c1	0	-64.6	-	0	0
Oc1ccc(CCNc2c3ccccc3nc3ccccc23)cc1O	?	-100	?	0	?
CC[C@H]1CN2CCc3cc(OC)c(OC)cc3C2C[C@@H]1C[C@H]1NCCc2cc(OC)c(OC)cc21 (stereo partly specified)	0.5µM	-97	-	0	0.89µM
